Measurements from PubChem BioAssay (EPA / NIEHS).
The source made the active and inactive calls. The calls were made as follows: active = hit-call score of the fitted dose curve at least 0.9, where 1 is the maximum; inactive = score below 0.9.

Experiments:
Conditions in all cases: mRNA level, 48 h; actives raise or lower the signal
[1] = read-out: matrix metalloproteinase-3 (MMP3), MMP3 (gene 4314); experiment: LTEA_HepaRG_MMP3: Life Technologies and Expression Analysis (LTEA) Assay for matrix metalloproteinase-3 (MMP3) using HepaRG (AID 2283519)
How it was run: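 Differentiated human HepaRG cells, plated 48 h on collagen I, were exposed in duplicate for 48 h in serum-free induction medium to eight half-log concentrations up to 100 uM in 0.5% DMSO. MMP3 mRNA was quantified by TaqMan qRT-PCR, normalised to ACTB, GAPDH and POLR2A.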

[2] = read-out: Paternally Expressed 10 (PEG10), PEG10 (gene 23089); experiment: LTEA_HepaRG_PEG10: Life Technologies and Expression Analysis (LTEA) Assay for Paternally Expressed 10 (PEG10) using HepaRG (AID 2283520)
How it was run: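 Differentiated HepaRG cells, plated 48 h then switched to serum-free induction medium, were exposed in duplicate for 48 h to eight half-log concentrations topping at 100 uM in 0.5% DMSO. PEG10 mRNA was quantified by TaqMan qRT-PCR, normalised to ACTB, GAPDH and POLR2A.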

[3] = read-out: Nuclear factor NF-kappa-B p105 subunit (Homo sapiens) (UniProt P19838); experiment: LTEA_HepaRG_NFKB1: Life Technologies and Expression Analysis (LTEA) Assay for Nuclear Factor Kappa B Subunit 1 (NFKB1) using HepaRG (AID 2283521);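 also: TaqMan qRT-PCR transcript normalised to ACTB GAPDH and POLR2A housekeeping genes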
How it was run: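 Human HepaRG cells receive eight half-log concentrations, highest 100 uM, for 48 h. NFKB1 expression is then quantified by qRT-PCR and analysed for up- or down-regulation relative to 0.5% DMSO vehicle.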

[4] = read-out: Protein phosphatase 2A (PPP2R4), PTPA (gene 5524); experiment: LTEA_HepaRG_PPP2R4: Life Technologies and Expression Analysis (LTEA) Assay for Protein phosphatase 2A (PPP2R4) using HepaRG (AID 2283522)
How it was run: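 Differentiated HepaRG cells in serum-free induction medium were exposed in duplicate for 48 h to eight concentrations, top 100 uM with half-log dilutions, in 0.5% DMSO. PPP2R4 mRNA was quantified by TaqMan qRT-PCR, normalized to ACTB, GAPDH and POLR2A.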

[5] = read-out: Phosphatase and tensin (PTEN), PTEN (gene 5728); experiment: LTEA_HepaRG_PTEN: Life Technologies and Expression Analysis (LTEA) Assay for Phosphatase and tensin (PTEN) using HepaRG (AID 2283523)
How it was run: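 Differentiated human HepaRG cells, plated 48 h then switched to serum-free induction medium, were exposed in duplicate for 48 h to eight half-log concentrations up to 100 uM in 0.5% DMSO. PTEN mRNA measured by TaqMan qRT-PCR, normalized to ACTB/GAPDH/POLR2A, bidirectional fit versus DMSO.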

[6] = read-out: solute carrier (SLC22A1), SLC22A1 (gene 6580); experiment: LTEA_HepaRG_SLC22A1: Life Technologies and Expression Analysis (LTEA) Assay for solute carrier (SLC22A1) using HepaRG (AID 2283524)
How it was run: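 Human HepaRG cells were plated 48 h, switched to serum-free induction medium, then exposed in duplicate for 48 h to 8-point half-log series from 100 uM in 0.5% DMSO. SLC22A1 mRNA measured by qRT-PCR, normalized to ACTB/GAPDH/POLR2A, fitted bidirectionally versus DMSO.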

[7] = read-out: Pyruvate Dehydrogenase Kinase 4 (PDK4), PDK4 (gene 5166); experiment: LTEA_HepaRG_PDK4: Life Technologies and Expression Analysis (LTEA) Assay for Pyruvate Dehydrogenase Kinase 4 (PDK4) using HepaRG (AID 2283525)
How it was run: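 Differentiated human HepaRG cells, pre-cultured 48 h, were exposed in duplicate for 48 h in serum-free induction medium to eight half-log concentrations up to 100 uM in 0.5% DMSO. PDK4 mRNA was quantified by qRT-PCR, normalized to ACTB, GAPDH and POLR2A, bidirectional fitting versus DMSO.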

[8] = read-out: NAD(P)H dehydrogenase [quinone] 1 (NQO1), NQO1 (gene 1728); experiment: LTEA_HepaRG_NQO1: Life Technologies and Expression Analysis (LTEA) Assay for NAD(P)H dehydrogenase [quinone] 1 (NQO1) using HepaRG (AID 2283526)
How it was run: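 Differentiated HepaRG cells, plated 48 h and then switched to serum-free induction medium, were exposed in duplicate for 48 h to 8-point half-log concentrations up to 100 uM in 0.5% DMSO. mRNA measured by qRT-PCR, normalized to ACTB, GAPDH, POLR2A; bidirectional fit versus DMSO.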

[9] = read-out: Nuclear factor erythroid 2-related factor 2 (Homo sapiens) (UniProt Q16236); experiment: LTEA_HepaRG_NFE2L2: Life Technologies and Expression Analysis (LTEA) Assay for Nuclear factor erythroid 2-related factor 2 (NFE2L2) Transcription Factor using HepaRG (AID 2283527);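 as to outcome: TaqMan qRT-PCR transcript level normalised to ACTB GAPDH and POLR2A housekeeping genes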
How it was run: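 Differentiated human HepaRG cells in serum-free induction medium were exposed for 48 h to eight concentrations (top 100 uM, half-log dilutions, 0.5% DMSO), in duplicate. NFE2L2 mRNA was quantified by TaqMan qRT-PCR, normalized to ACTB, GAPDH and POLR2A, with bidirectional fitting versus DMSO.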

[10] = read-out: succinate dehydrogenase complex iron sulfur subunit B (SDHB), SDHB (gene 6390); experiment: LTEA_HepaRG_SDHB: Life Technologies and Expression Analysis (LTEA) Assay for succinate dehydrogenase complex iron sulfur subunit B (SDHB) using HepaRG (AID 2283528)
How it was run: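 A human HepaRG culture in serum-free induction medium received test chemicals for 48 h over an eight-point range capped at 100 uM. SDHB expression change was quantified by qRT-PCR.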

[11] = read-out: Signal transducer and activator of transcription 3 (Homo sapiens) (UniProt P40763); experiment: LTEA_HepaRG_STAT3: Life Technologies and Expression Analysis (LTEA) Assay for Signal transducer and activator of transcription (STAT3) using HepaRG (AID 2283529)
How it was run: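 Differentiated human HepaRG cells in serum-free induction medium were exposed in duplicate for 48 h to eight half-log concentrations up to 100 uM in 0.5% DMSO. STAT3 mRNA was quantified by TaqMan qRT-PCR, normalized to ACTB, GAPDH and POLR2A, and fitted bidirectionally against DMSO.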

[12] = read-out: solute carrier (SLCO1B1), SLCO1B1 (gene 10599); experiment: LTEA_HepaRG_SLCO1B1: Life Technologies and Expression Analysis (LTEA) Assay for solute carrier (SLCO1B1) using HepaRG (AID 2283530)
How it was run: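 Gain or loss of SLCO1B1 mRNA is fitted against the 0.5% DMSO vehicle in human HepaRG liver cells treated 48 h at up to 100 uM in half-log steps. Expression comes from qRT-PCR normalized to endogenous controls.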

[13] = read-out: sulfotransferase 2A1 (SULT2A1), SULT2A1 (gene 6822); experiment: LTEA_HepaRG_SULT2A1: Life Technologies and Expression Analysis (LTEA) Assay for sulfotransferase 2A1 (SULT2A1) using HepaRG (AID 2283531)
How it was run: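 Cells were plated and cultured 48 h, switched to serum-free induction medium, then dosed in duplicate for 48 h (8 concentrations, max 100 uM). RNA was isolated and SULT2A1 expression measured by qRT-PCR; gain or loss of signal fitted relative to DMSO.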

[14] = read-out: Transforming Growth Factor (TGFA), TGFA (gene 7039); experiment: LTEA_HepaRG_TGFA: Life Technologies and Expression Analysis (LTEA) Assay for Transforming Growth Factor (TGFA) using HepaRG (AID 2283532)
How it was run: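 Differentiated human HepaRG cells, plated 48 h then switched to serum-free induction medium, were exposed in duplicate for 48 h to 8-point half-log series from 100 uM in 0.5% DMSO. TGFA mRNA measured by qRT-PCR, normalized to ACTB/GAPDH/POLR2A, bidirectional fit versus DMSO.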

[15] = read-out: Transforming Growth Factor (TGFB1), TGFB1 (gene 7040); experiment: LTEA_HepaRG_TGFB1: Life Technologies and Expression Analysis (LTEA) Assay for Transforming Growth Factor (TGFB1) Transporter using HepaRG (AID 2283533)
How it was run: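 Expression change of TGFB1 in human HepaRG cells is measured after a 48 h chemical exposure, up to 100 uM in 0.5% DMSO vehicle. Curves are fitted in both directions relative to the DMSO baseline.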

[16] = read-out: Tumor necrosis factor receptor 1 (TNFRSF1A), TNFRSF1A (gene 7132); experiment: LTEA_HepaRG_TNFRSF1A: Life Technologies and Expression Analysis (LTEA) Assay for Tumor necrosis factor receptor 1 (TNFRSF1A) using HepaRG (AID 2283535)
How it was run: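 Expression of TNFRSF1A in human HepaRG liver cells was measured by qRT-PCR 48 h after chemical dosing (maximum 100 uM). Bidirectional curve fitting used 0.5% DMSO as baseline.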

[17] = read-out: Thyroid Hormone Responsive (THRSP), THRSP (gene 7069); experiment: LTEA_HepaRG_THRSP: Life Technologies and Expression Analysis (LTEA) Assay for Thyroid Hormone Responsive (THRSP) using HepaRG (AID 2283536)
How it was run: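 Differentiated human HepaRG cells were exposed in duplicate for 48 h in serum-free induction medium to eight concentrations (top 100 uM, half-log steps, 0.5% DMSO). Expression was quantified by TaqMan qRT-PCR, normalized to ACTB, GAPDH and POLR2A, with bidirectional fitting against DMSO.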

[18] = read-out: Cellular tumor antigen p53 (Homo sapiens) (UniProt P04637); experiment: LTEA_HepaRG_TP53: Life Technologies and Expression Analysis (LTEA) Assay for Tumor Protein P53 (TP53) using HepaRG (AID 2283537)
How it was run: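 Gain or loss of TP53 mRNA signal is scored relative to 0.5% DMSO after 48 h chemical treatment of HepaRG liver cells, tested in duplicate at eight half-log concentrations up to 100 uM.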

[19] = read-out: UDP glucuronosyltransferase (UGT1A1), UGT1A1 (gene 54658); experiment: LTEA_HepaRG_UGT1A1: Life Technologies and Expression Analysis (LTEA) Assay for UDP glucuronosyltransferase (UGT1A1) using HepaRG (AID 2283538)
How it was run: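 Differentiated human HepaRG cells in serum-free induction medium were exposed in duplicate for 48 h to eight half-log concentrations up to 100 uM in 0.5% DMSO. UGT1A1 mRNA was quantified by TaqMan qRT-PCR, normalized to ACTB, GAPDH and POLR2A, and fitted bidirectionally against DMSO.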

Sequence of Cellular tumor antigen p53 (Homo sapiens) (P04637 whole entry, looked up): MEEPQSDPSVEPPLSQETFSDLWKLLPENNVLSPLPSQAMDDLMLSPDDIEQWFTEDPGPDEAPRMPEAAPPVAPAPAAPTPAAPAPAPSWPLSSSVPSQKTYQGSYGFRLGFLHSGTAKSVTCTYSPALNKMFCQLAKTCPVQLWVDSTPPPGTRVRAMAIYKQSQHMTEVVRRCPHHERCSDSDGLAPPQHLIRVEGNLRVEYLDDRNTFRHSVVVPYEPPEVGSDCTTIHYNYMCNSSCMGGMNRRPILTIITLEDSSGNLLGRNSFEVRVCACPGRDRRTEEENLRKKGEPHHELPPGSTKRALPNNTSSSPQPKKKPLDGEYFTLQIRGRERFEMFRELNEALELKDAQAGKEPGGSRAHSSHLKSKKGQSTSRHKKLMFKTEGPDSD
Sequence of Nuclear factor NF-kappa-B p105 subunit (Homo sapiens) (P19838 whole entry, looked up): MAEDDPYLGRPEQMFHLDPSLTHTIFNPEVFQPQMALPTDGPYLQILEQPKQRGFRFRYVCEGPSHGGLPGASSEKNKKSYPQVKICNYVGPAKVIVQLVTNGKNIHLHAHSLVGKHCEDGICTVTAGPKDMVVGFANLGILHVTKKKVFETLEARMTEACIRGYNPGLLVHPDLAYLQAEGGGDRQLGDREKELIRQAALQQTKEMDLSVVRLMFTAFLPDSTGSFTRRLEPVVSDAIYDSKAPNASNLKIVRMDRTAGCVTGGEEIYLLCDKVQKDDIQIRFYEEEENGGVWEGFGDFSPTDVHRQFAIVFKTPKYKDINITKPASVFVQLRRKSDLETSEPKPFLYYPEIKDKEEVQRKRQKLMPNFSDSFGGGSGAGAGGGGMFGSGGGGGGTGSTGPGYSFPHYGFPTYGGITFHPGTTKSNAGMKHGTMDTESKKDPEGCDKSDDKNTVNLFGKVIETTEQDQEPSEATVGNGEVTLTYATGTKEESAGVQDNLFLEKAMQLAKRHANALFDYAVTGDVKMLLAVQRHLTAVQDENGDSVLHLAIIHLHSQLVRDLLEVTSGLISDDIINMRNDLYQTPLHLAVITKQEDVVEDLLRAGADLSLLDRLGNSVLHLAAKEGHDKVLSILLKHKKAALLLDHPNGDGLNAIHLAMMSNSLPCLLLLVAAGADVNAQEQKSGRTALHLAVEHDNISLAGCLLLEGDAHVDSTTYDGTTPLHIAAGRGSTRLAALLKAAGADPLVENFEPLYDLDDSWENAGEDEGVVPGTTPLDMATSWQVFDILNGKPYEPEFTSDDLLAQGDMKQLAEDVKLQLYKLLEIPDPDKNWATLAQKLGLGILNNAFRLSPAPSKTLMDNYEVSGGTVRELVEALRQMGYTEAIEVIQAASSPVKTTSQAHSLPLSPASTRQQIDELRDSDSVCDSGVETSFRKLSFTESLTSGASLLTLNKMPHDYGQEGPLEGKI
Sequence of Nuclear factor erythroid 2-related factor 2 (Homo sapiens) (Q16236 whole entry, looked up): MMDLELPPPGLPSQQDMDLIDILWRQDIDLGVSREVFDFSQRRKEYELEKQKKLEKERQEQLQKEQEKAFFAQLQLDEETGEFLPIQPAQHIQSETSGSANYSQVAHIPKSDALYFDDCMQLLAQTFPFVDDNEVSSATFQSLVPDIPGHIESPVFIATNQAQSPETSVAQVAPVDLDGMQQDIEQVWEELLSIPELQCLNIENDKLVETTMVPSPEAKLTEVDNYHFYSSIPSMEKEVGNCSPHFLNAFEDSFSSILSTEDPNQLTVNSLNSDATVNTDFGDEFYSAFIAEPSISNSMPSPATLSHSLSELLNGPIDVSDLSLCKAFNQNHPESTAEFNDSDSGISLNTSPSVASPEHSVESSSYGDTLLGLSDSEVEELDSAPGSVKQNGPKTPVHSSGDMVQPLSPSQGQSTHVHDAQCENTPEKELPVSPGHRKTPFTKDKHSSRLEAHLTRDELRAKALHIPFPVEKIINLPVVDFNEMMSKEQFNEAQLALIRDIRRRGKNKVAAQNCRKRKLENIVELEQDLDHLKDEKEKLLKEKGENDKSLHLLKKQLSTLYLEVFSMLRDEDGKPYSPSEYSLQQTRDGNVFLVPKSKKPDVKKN
Sequence of Signal transducer and activator of transcription 3 (Homo sapiens) (P40763 whole entry, looked up): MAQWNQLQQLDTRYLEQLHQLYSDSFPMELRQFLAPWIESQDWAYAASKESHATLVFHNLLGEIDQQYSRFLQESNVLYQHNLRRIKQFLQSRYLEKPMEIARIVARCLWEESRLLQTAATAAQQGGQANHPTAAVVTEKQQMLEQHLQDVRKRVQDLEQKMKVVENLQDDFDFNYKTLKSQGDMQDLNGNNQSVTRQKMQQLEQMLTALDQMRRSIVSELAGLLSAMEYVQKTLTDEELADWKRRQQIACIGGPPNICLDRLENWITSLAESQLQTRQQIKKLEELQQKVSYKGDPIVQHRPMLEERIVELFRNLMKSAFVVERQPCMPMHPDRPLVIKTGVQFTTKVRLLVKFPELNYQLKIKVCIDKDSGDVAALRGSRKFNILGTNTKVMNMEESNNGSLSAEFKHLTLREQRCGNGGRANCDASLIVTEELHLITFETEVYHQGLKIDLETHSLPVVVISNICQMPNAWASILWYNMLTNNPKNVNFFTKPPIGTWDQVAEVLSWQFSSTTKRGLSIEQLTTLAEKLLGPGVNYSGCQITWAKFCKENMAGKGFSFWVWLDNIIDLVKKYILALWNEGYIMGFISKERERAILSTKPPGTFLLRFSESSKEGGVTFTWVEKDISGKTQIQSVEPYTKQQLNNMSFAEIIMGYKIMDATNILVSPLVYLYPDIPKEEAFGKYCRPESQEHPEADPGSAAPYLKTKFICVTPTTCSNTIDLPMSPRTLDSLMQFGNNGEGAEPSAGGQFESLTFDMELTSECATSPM

CO/N=C(/C1=NOCCO1)c1ccccc1Oc1ncnc(Oc2ccccc2Cl)c1F
AC50 [1]: 50 µM (active) | AC50 [2]: 5.88 µM (active) | outcome [3]: inactive | outcome [4]: inactive | outcome [5]: inactive | AC50 [6]: 24.8 µM (active) | AC50 [7]: 11.7 µM (active) | outcome [8]: inactive | AC50 [9]: 50 µM (active) | outcome [10]: inactive | AC50 [11]: 6.5 µM (active) | AC50 [12]: 31.1 µM (active) | AC50 [13]: 33.9 µM (active) | AC50 [14]: 31.2 µM (active) | outcome [15]: inactive | outcome [16]: inactive | AC50 [17]: 27.1 µM (active) | AC50 [18]: 27.1 µM (active) | AC50 [19]: 35.8 µM (active)

Cc1cc(C)nc(Nc2ccccc2)n1
outcome [1]: inactive | outcome [2]: inactive | outcome [3]: inactive | outcome [4]: inactive | outcome [5]: inactive | AC50 [6]: 9.92 µM (active) | outcome [7]: inactive | outcome [8]: inactive | outcome [9]: inactive | outcome [10]: inactive | outcome [11]: inactive | outcome [12]: inactive | outcome [13]: inactive | outcome [14]: inactive | outcome [15]: inactive | outcome [16]: inactive | outcome [17]: inactive | outcome [18]: inactive | AC50 [19]: 68.6 µM (active)

CC(C)NC(=O)N1CC(=O)N(c2cc(Cl)cc(Cl)c2)C1=O
outcome [1]: inactive | outcome [2]: inactive | outcome [3]: inactive | outcome [4]: inactive | outcome [5]: inactive | AC50 [6]: 21.3 µM (active) | AC50 [7]: 12.7 µM (active) | outcome [8]: inactive | AC50 [9]: 13.1 µM (active) | outcome [10]: inactive | AC50 [11]: 5.78 µM (active) | AC50 [12]: 15.6 µM (active) | AC50 [13]: 13.1 µM (active) | outcome [14]: inactive | outcome [15]: inactive | outcome [16]: inactive | AC50 [17]: 50 µM (active) | outcome [18]: inactive | AC50 [19]: 4.3 µM (active)

CC1(C)CCC(=Cc2ccc(Cl)cc2)C1(O)Cn1cncn1 (stereo not given)
outcome [1]: inactive | outcome [2]: inactive | outcome [4]: inactive | outcome [5]: inactive | outcome [6]: inactive | outcome [7]: inactive | outcome [8]: inactive | outcome [9]: inactive | outcome [10]: inactive | outcome [11]: inactive | outcome [12]: inactive | outcome [13]: inactive | outcome [14]: inactive | outcome [15]: inactive | outcome [16]: inactive | AC50 [17]: 24.1 µM (active) | outcome [18]: inactive

Cn1c(-c2ccccc2)cc(-c2ccccc2)[n+]1C
AC50 [1]: 88.9 µM (active) | AC50 [2]: 10.7 µM (active) | outcome [4]: inactive | AC50 [5]: 88.3 µM (active) | AC50 [6]: 34.5 µM (active) | outcome [7]: inactive | outcome [8]: inactive | outcome [9]: inactive | outcome [10]: inactive | AC50 [11]: 22.5 µM (active) | AC50 [12]: 18.6 µM (active) | AC50 [13]: 50 µM (active) | outcome [14]: inactive | outcome [15]: inactive | AC50 [16]: 72.2 µM (active) | AC50 [17]: 50 µM (active) | AC50 [18]: 86.5 µM (active) | AC50 [19]: 39.9 µM (active)

Cc1ccc(N=CN(C)C=Nc2ccc(C)cc2C)c(C)c1
outcome [1]: inactive | outcome [2]: inactive | outcome [4]: inactive | outcome [5]: inactive | outcome [6]: inactive | outcome [7]: inactive | outcome [8]: inactive | outcome [9]: inactive | outcome [10]: inactive | outcome [11]: inactive | outcome [12]: inactive | outcome [13]: inactive | outcome [14]: inactive | outcome [15]: inactive | outcome [16]: inactive | outcome [17]: inactive | outcome [18]: inactive | AC50 [19]: 39.3 µM (active)
